The text below walks through data of ChEMBL document CHEMBL3988442, “University of Dundee, Small-Polar-MMV Screening Library” (2021).

Screen size: about 48,000 compounds; about 13,000 (27%) showed an effect of 50% or more. This is one part of the list.

This experiment deals with Wolbachia pipientis. Description: Anti-Wolbachia Cell-Based Screen. Type of experiment: functional. Details: scale not given: in the data most compounds retested in dose-response had high values. Particulars: 5 µM.
Turning to `CCCc1c(C(=O)N2CCN(c3nccc(OC)n3)CC2)cnn1C`, the “Percent Effect” value is listed as 3.097%. Regarding `Cc1nc(C)c(CN2CCC(N(C)Cc3nnc(C4CC4)o3)C2)s1` (stereo not given), the “Percent Effect” value was 83.42%. Consider `CCCNCC1(O)CCCN(Cc2cccc(C)c2)C1=O` (stereo not given), for which the “Percent Effect” value was found to be 20.78%.

As for `NS(=O)(=O)CCN1CCOC(c2ccsc2)C1` (stereo not given), the “Percent Effect” value was found to be -9.667%. In the case of `Cc1ccc(C)c2c(O)cc(CN3CCNC(=O)C3C)nc12` (stereo not given) it was -11.58%. In the case of `CS(=O)(=O)c1snnc1C1CCCN(Cc2ccncc2)C1` (stereo not given) it was 95.13%; in that of `Cc1ccsc1C(=O)N1CCn2cnc(COCC3CC3)c2C1`, 0.0867%; in that of `Cc1cccc(C(=O)N2C[C@@H]3[C@H](CC(=O)N4CCCC4)[C@@H]3C2)n1`, -9.844%. In the case of `CC(C)CNC1(Cc2cc(-c3ccccc3)on2)COC1` it was -15.39%. As to `CC1CN(C(=O)CN(Cc2ccccc2Br)C2CC2)CCO1` (stereo not given), the “Percent Effect” value was 15.13%.

Turning to `CCN(CC)S(=O)(=O)N1C[C@@H]2CC[C@H](C1)N(Cc1cscn1)C2=O`, the “Percent Effect” value is listed as -30.66%. Turning to `CCn1nc(C)c(CCNC(=O)C2CCCN(C(=O)N(C)C)C2)c1C` (stereo not given), the “Percent Effect” value is listed as -3.526%. For `Cc1cc(-c2nnc(SCC(=O)O)n2C(C)c2ccccc2)nn1C` (stereo not given) the value was 4.931%.

In the case of `O=C(NCc1ccnc(C2CCCOC2)n1)c1cccs1` (stereo not given), the “Percent Effect” value is listed as 112.2%. For `CN(CCc1ccccc1)Cc1nc(-c2cnccn2)no1` the value was -27.95%; for `CC(=O)Nc1ccc(Oc2ccc3c(c2)OCO3)nc1`, 99.6%. For `CCOc1ccc(-c2ccnc(C3CC3)n2)cc1C(=O)O` the value was 5.09%; for `O=C(O)C(F)(F)F.O=S(=O)(C1CC1)N1CC[C@@H](OCC2CC2)[C@@H]1Cc1ccncc1`, -7.9%. For `CCOC1COC2(CCN(c3ncc(C)cn3)CC2)C1` (stereo not given) the value was 100.2%; for `Cc1cccc(C)c1NC(=O)c1cc(S(N)(=O)=O)c(C)o1`, 102.4%.

Regarding `Cc1nnc(CN(C)CCCOc2ccc(Cl)cc2)o1`, the “Percent Effect” value is given as -9.497%. For `O=C(CCCNC(=O)C1CCCO1)Nc1ccc(Cl)cc1` (stereo not given) the value was 123.9%; for `CN(C(=O)c1ccc(-n2ncc(C#N)c2N)cc1)C1CCCC1`, 106.6%; for `NC(=O)C(NCc1ccc(Cl)s1)c1ccccc1` (stereo not given), -5.898%. In the case of `O=C(c1ccccn1)N1CCN(C(c2ccccc2)C(F)(F)F)CC1` (stereo not given) it was 20.54%; in that of `NCC1CCCCN1Cc1cc(O)c2cccc(F)c2n1` (stereo not given), -47.52%.

As to `CNCCNc1nccc(-c2cn(C)nc2C)n1`, the “Percent Effect” value is reported as 0.09563%.

`Cc1ncccc1C(=O)Nc1cccc(Cn2ccccc2=O)c1`: the “Percent Effect” value is given as 100.7%. In the case of `Cc1n[nH]c(SCCNC2CCN(c3nc4ccccc4s3)CC2)n1` it was -0.1074%; in that of `CCn1cc(CN2CCN(Cc3cc(C)cc(C)c3)C(=O)C2)cc1C#N`, -8.463%; in that of `Cc1ccc(-c2ncc(C(=O)NCCNC(=O)C(C)C)s2)c(C)c1`, -1.458%.

For the compound `Cc1nc2c(c(NCC(O)c3ccccc3Cl)n1)CCNCC2` (stereo not given), the “Percent Effect” value is recorded as -5.653%. For `COCC1COCCC12CCN(S(=O)(=O)c1ccc(C)cc1)CC2` (stereo not given) the value was 101.4%; for `Cn1cc(NC(=O)CCc2ccsc2)ccc1=O`, -1.148%; for `O=c1[nH]c(C2CCOC2)nc2ccc(Br)cc12` (stereo not given), -44.09%. In the case of `CCc1noc(C)c1C(=O)N(C)Cc1ncc(C)c(OC)c1C` it was -4.169%; in that of `Cn1ccnc1CN1CCC(c2ccnc(-c3cccc(O)c3)c2)C1` (stereo not given), 8.376%; in that of `Cc1ncncc1C(=O)N1CCCC(c2[nH]ncc2S(C)(=O)=O)C1` (stereo not given), 130.2%. For `Cc1ccnc(NCCNC(=O)CCNC(=O)c2ccccc2F)c1` the value was 6.973%. For the compound `CC1COCCN1Cc1nc(-c2ccc(F)cc2)no1` (stereo not given), the “Percent Effect” value was determined as 110.9%.

For `CCOCc1ccccc1CNc1ccc2nncn2n1`, the “Percent Effect” value was -4.273%. In the case of `CCOc1cccc(COC(=O)c2scnc2C)n1` it was -15.18%.

As for `COC(=O)c1cc(CN2CCC(c3noc(C)n3)CC2)c(C)s1`, the “Percent Effect” value was found to be 83.77%. For `COc1cccc(N2CCN(C(=O)C(OC)c3ccccc3)CC2=O)c1` (stereo not given) the value was 13.04%; for `COCCN(C)C(=O)c1nc2c(s1)CCCN2C`, 4.068%; for `CC(=O)N1CCN(Cc2ccc(Cl)c(F)c2)CC(O)C1` (stereo not given), 3.004%. For `CCc1nnc2n1CCN(C(=O)C(C)COCc1ccccc1)C2` (stereo not given) the value was 5.124%; for `CC(C)(C)C(=O)N1CCC(c2noc(C3CCC(=O)N3)n2)CC1` (stereo not given), 136.3%. In the case of `CC(C)N(CCNC(=O)c1[nH]nc2ccc(I)cc12)C(C)C` it was -4.489%.

As for `Cc1noc(CNc2ccc(CC(=O)N3CCSCC3)cc2)n1`, the “Percent Effect” value is given as -10.08%.
